This is an account of results in article PMC4552634, “A New Set of Chemical Starting Points with Plasmodium falciparum Transmission-Blocking Potential for Antimalarial Drug Discovery” (PLoS ONE, 2015).

The campaign covered roughly 13,000 compounds. About 3,200 (25%) showed an effect of 50% or more. The list shows a part of the results.

The subject of the experiment is P. falciparum stage V gametocytes. Set-up: BacTiter-Glo ATP luminescence viability of purified stage V gametocytes in 384-well plates, per cent inhibition versus DMSO. The following applies: 48 h, 5 µM; inhibitor.
One may read the % Inhibition as the change of the read-out against control, counted positive when it falls. As for `CCNc1cc(C(=O)N[C@@H](Cc2ccccc2)[C@H](O)CNCCc2cc(OC)cc(OC)c2)cc(N2CCCCS2(=O)=O)c1` [TCMDC-134842], the “% Inhibition” value is reported as 28.85%.
The result for `COc1cc2c(cc1OC)CN(CCc1ccc(NC(=O)c3cc4cc(Cl)ccc4[nH]3)cc1)CC2` [TCMDC-138249] reads -9.297%; that for `O=C(Nc1cccc(-c2cccc(-c3ccc(F)cc3)n2)c1)c1ccc([N+](=O)[O-])o1` [TCMDC-124807], 101.6%.
Then `CN1CCN(CC(=O)Nc2ccc(-c3ccc(-c4nc5ccccc5[nH]4)cc3)cc2)CC1` [TCMDC-136979], with -9.366%; and `Cc1cccc2nc(-c3cccc(-c4ccc(NC(=O)NC5CC5c5ccccc5)cc4)c3)[nH]c12` (stereo not drawn) [TCMDC-133252], with -20.42%.
The result for `c1ccc(C2CCN(Cc3ccc(-c4c[nH]c5nc(NC6CCCC6)ncc45)cc3)CC2)cc1` [TCMDC-133772] reads -64.75%; that for `COc1ccc(NC(=O)CSc2nc(-c3ccccc3Cl)ns2)cc1OC` [TCMDC-125346], 40.34%; that for `O=C(Nc1ccc(-c2ccccc2)cc1)Nc1cccc(Cn2nc(Cl)c(N3CCCNCC3)cc2=O)c1` [TCMDC-141695], 3.325%.
With `CCC(=Cc1cccc([N+](=O)[O-])c1)C(=O)NCC1CCN(c2nc(N)c3cc(OC)c(OC)cc3n2)CC1.Cl` [TCMDC-138165], the “% Inhibition” value was 19.29%.
With `COc1cc2c(cc1N1CCN(C)CC1)N(C(=O)Nc1ccc(-c3ccncc3)c(Cl)c1Cl)CC2` [TCMDC-139163], the “% Inhibition” value was -33.93%.
The result for `COc1cc(-c2[nH]c(-c3ccc(OCCN(C)C)cc3)cc2-c2ccncc2)ccc1Cl` [TCMDC-141225] reads -13.45%; that for `N=C1C=C(N)C(=O)c2ccccc21` [TCMDC-141992], 106.9%; that for `CCOc1cc(C(=O)Nc2ccc(-c3nc4ccccc4[nH]3)cc2)cc(OCC)c1OCC` [TCMDC-125676], -48.5%.
Then `CN(C)CCNC(=O)[C@H](CC1CCCCC1)NC(=O)c1ccc(O)c(-c2ccc(Cl)c(Cl)c2)c1` [TCMDC-140865], with 44.5%; and `CN1CCN(c2ccc3nc(-c4ccc(Cc5cc(Cl)ccc5OCc5ccccc5)o4)[nH]c3c2)CC1` [TCMDC-136708], with -32.6%.
As for `O=C(Nc1ccc(OC2CCN(Cc3ccccc3)CC2)c(Cl)c1)c1ccco1` [TCMDC-133966], the “% Inhibition” value came to 63.08%.
`Oc1cc(Nc2ccnc3cc(I)ccc23)ccc1F` [TCMDC-138379]: the “% Inhibition” value is on record as -46.78%.
Then `CCOc1cc(C(=O)NC2CC(C)(C)NC(C)(C)C2)ccc1-c1cc2cc(Cl)c(Cl)cc2[nH]1` [TCMDC-139960], with 72.27%; and `CCCOc1ccc(N2C(N)=NC(N)=NC2(C)C)cc1` [TCMDC-137702], with -17.71%; and `FC(F)(F)Oc1cccc(CNc2noc(-c3sccc3Br)n2)c1` [TCMDC-134186], with 1.419%.
Then `Cc1cc(N(C)C)nc(Nc2ccc(NC(=O)c3c(F)cccc3F)cc2)n1` [TCMDC-124977], with 1.948%.
Then `COc1cc2nc(N[C@@H](CO)c3ccccc3)nc(NCc3ccccc3)c2cc1OC` [TCMDC-132024], with 6.921%; and `Cc1cc(N[C@@H](CC(C)C)C(=O)NCc2cccc(F)c2)nc(NCC2CCCCC2)n1` [TCMDC-134916], with -56.42%.
Regarding `CCN(CC)CCCC(C)Nc1ccnc2cc(C#N)ccc12` (stereo not drawn) [TCMDC-138027], the “% Inhibition” value is on record as -9.256%.
Consider `Cc1cccc2[nH]c(-c3ccc(-c4cccc(NCc5cn6cccnc6n5)c4)cc3)nc12` [TCMDC-136896], for which the “% Inhibition” value is recorded as -19.99%.
Then `COc1ccc(CN2CCC(N3CC(c4ccccc4)(c4ccccc4)OCC3=O)C2)c(O)c1` (stereo not drawn) [TCMDC-136339], with -23.12%.
Then `CCCNc1nc(NCc2c(C)cccc2C)nc(NC(C)(C)C)n1` [TCMDC-133383], with 61.71%; and `CNC(=O)c1cnc(Nc2ccc(OCC(O)CN(C)C)cc2)nc1Nc1cccc(Br)c1` (stereo not drawn) [TCMDC-141388], with 25.03%; and `CN1Cc2ccc(NS(=O)(=O)c3ccc(-c4ccoc4)cc3)cc2C1` [TCMDC-141495], with 67.76%.
The result for `CC(C)(CNC(=O)[C@H]1CCCCN1)c1nc(-c2ccc(Cl)c(O)c2)c(-c2ccncc2)[nH]1` [TCMDC-141070] reads -44.74%; that for `CCOc1ccc(C(=O)Nc2cc(Br)c3c(c2)CNCC3)cc1C(F)(F)F` [TCMDC-139732], 37.39%.
With `CCC(C)Oc1ccc(CCCON2C(N)=NC(N)=NC2(C)C)cc1` (stereo not drawn) [TCMDC-131784], the “% Inhibition” value was 25.06%.
Consider `O=C(O)C(F)(F)F.c1cc(CNCCc2ccncc2)cc(-c2ccc(-c3nc4ccccc4[nH]3)cc2)c1` [TCMDC-132856], for which the “% Inhibition” value is listed as -34.48%.
Then `CN1CCN(Cc2ccc(-c3ccc4c(Nc5cc(O)c(F)cc5Cl)ccnc4c3)o2)CC1` [TCMDC-138486], with 4.683%; and `COc1ccc(CN2CCN(CCOC(c3ccc(F)cc3)c3ccc(F)cc3)CC2)c(O)c1` [TCMDC-135694], with 24.37%; and `O=c1cc(NCCCNCc2cc(C(F)(F)F)ccc2Cl)[nH]c2ccccc12` [TCMDC-139422], with 4.715%.
The result for `COc1ccccc1-c1csc(C(=O)NC2CCCCN(Cc3ccc(C(C)(C)C)cc3)C2)c1` (stereo not drawn) [TCMDC-134516] reads 70.05%; that for `O=C(Nc1ccc(Oc2ccccc2)cc1)N[C@H]1CCN(Cc2ccc(OCCCN3CCCCC3)cc2)C1` [TCMDC-141786], 96.23%; that for `Cc1cccc2nc(-c3ccc(-c4ccc(CN5CCN(c6cnccn6)CC5)cc4)s3)[nH]c12.O=C(O)C(F)(F)F` [TCMDC-133900], 28.24%.
Consider `O=C1CCCN1CCCNCc1ccc(-c2cccc(-c3nc4ccc(F)cc4[nH]3)c2)cc1` [TCMDC-132750], for which the “% Inhibition” value is -14.96%.
`CC(=NNC(=N)N)C(=O)Nc1ccc(Cl)c(Cl)c1` [TCMDC-137564]: the “% Inhibition” value turned out to be -28.53%.
The result for `CN(C)CCNC(=O)c1cccc(-c2cnc3ccc(NCc4ccc(Cl)c(Cl)c4)nn23)c1` [TCMDC-136677] reads 49.91%.
